Results taken from PubChem BioAssay AID463173 (ICCB-Longwood Screening Facility, Harvard Medical School, 2010).
About 1,700 (3.3%) of roughly 52,000 compounds were called active. What follows is part of a selection rich in actives, with near analogues and random picks from the rest. A number with no mark means an inactive call. Cut-off read from the data, not from the text of the source: active = survival mostly below about 52% (no sharp cut-off); inactive = mostly above about 56%.

test system: Wild type; experiment: growth inhibition of S. aureus wild type versus tarO mutant, primary screen, teichoic acid synthesis inhibitors, RN4220, OD600 (AID 463173); conditions: S. aureus RN4220 wild type/DeltatarO growth, OD600, 18 h, active compounds read low, screened at 18.75 µg/mL (by protocol)

First: Cc1cccc(-n2ncc3c(Nc4ccc(Oc5ccc(Cl)cc5)cc4)ncnc32)c1
Second: Cc1ccc(-n2ncc3c(Nc4ccc5c(c4)OCCO5)ncnc32)cc1C
The survival of the first is lower: 88% for the first, 100% for the second.

Going from CCC(=O)C1=C(c2ccc(OC)c(OC)c2)N(C(=O)CC)n2c(CC)nnc2S1 to COc1cc(-c2noc(CCC(=O)Nc3cc(C)ccc3C)n2)cc(OC)c1OC, the survival rises from 55% to 82%.

First: COc1ccc(-c2noc(CCC(=O)Nc3ccc(C(F)(F)F)cc3)n2)cc1
Second: CC(C)(C)c1ccc(-c2noc(CCC(=O)Nc3cccc(Cl)c3)n2)cc1
The survival of the first is lower: 84% for the first, 87% for the second.

Compared with Cc1ccc(CNC(=O)CSc2nc3ccccc3nc2Cc2ccc(C)cc2)cc1, CCCCNC(=O)CSc1nc2ccccc2nc1Cc1ccc(C)cc1 is lower in survival: 78% for the first, 72% for the second.

Going from COc1cccc(Cc2nc3ccccc3nc2SCC(=O)Nc2cccc(C)c2)c1 to CCN(C(=O)CSc1nc2ccccc2nc1Cc1ccc(F)cc1)c1cccc(C)c1, the survival falls from 128% to 88%.

Compared with CCN(C(=O)CSc1nc(-c2ccc(C(C)C)cc2)no1)c1cccc(C)c1, CCN(C(=O)CSc1nc(-c2ccccc2)no1)c1ccccc1 is higher in survival: 72% for the first, 85% for the second.

First: COc1ccc(-c2noc(CC(=O)N(C)c3cccc(C)c3)n2)cc1
Second: CCN(C(=O)Cc1nc(-c2ccc(OC)cc2)no1)c1cccc(Cl)c1
The survival of the first is lower: 83% for the first, 84% for the second.

Going from CCCOc1ccc(C2C(=O)N(C3CCCCCC3)CC(=O)N2Cc2ccccc2OC)cc1OC (stereo unspecified) to CCOc1ccc(CCNC(=O)c2ccc3nc(N4CCC(C)CC4)sc3c2)cc1OCC, the survival falls from 87% to 73%.

Compared with COc1ccc(-c2nc(SCC(=O)Nc3ccc4c(c3)OCO4)c(-c3ccc(F)cc3)[nH]2)cc1OC, Cc1ccc2nc(-c3ccc(C)s3)c(Nc3ccc4c(c3)OCCO4)n2c1 is higher in survival: 65% for the first, 83% for the second.

Going from COC(=O)C1CCCc2c1[nH]c1ccc(Cl)cc21 (stereo unspecified) to CC1=C(C(=O)OC2CCCC2)C(c2cccc(Cl)c2Cl)CC(=O)N1 (stereo unspecified), the survival falls from 142% to 90%.

First: Cc1ccc(F)cc1NC(=O)c1ccc(Cn2nc(N3CCN(c4ccccc4)CC3)ccc2=O)o1
Second: CSc1cccc(Nc2cc(C(=O)NCCc3ccc(Cl)cc3)c3ccccc3n2)c1
The survival of the first is higher: 127% for the first, 120% for the second.

Compared with CCc1cccc(NS(=O)(=O)c2ccc3c(c2)CC(C)N3C(=O)C2CC2)c1 (stereo unspecified), COc1ccc(CNC(=O)Cn2c(=O)oc3cc(S(=O)(=O)N4CCCC4)ccc32)cc1 is higher in survival: 80% for the first, 91% for the second.

First: CCOC(=O)c1cccc(NC(=O)N2CC(CC)Sc3ccccc32)c1 (stereo unspecified)
Second: CCOC(=O)c1cccc(NC(=O)N2Cc3ccccc3Oc3ncccc32)c1
The survival of the first is higher: 84% for the first, 81% for the second.

First: COc1ccc(CNC(=O)c2cc3c(=O)n(Cc4ccco4)ccc3nc2C)cc1
Second: COc1ccc(CNC(=O)c2cc3cc4ccc(C)cc4nc3o2)cc1
The survival of the first is lower: 74% for the first, 88% for the second.

Going from Cc1ccc2c(c1)c1c3n2CCN(C(=O)CN2CCN(C(=O)c4ccco4)CC2)C3CCC1 (stereo unspecified) to Cc1c2cnn(CC(=O)O)c(=O)c2c(C)n1Cc1cccc(Cl)c1, the survival falls from 126% to 80%.

Going from COc1ccc(C(=O)Oc2ccc(C(c3c(C)[nH][nH]c3=O)c3c(C)[nH][nH]c3=O)cc2OC)cc1 to COc1ccc(OC)c(NC(=O)N2c3ccccc3Sc3ccccc32)c1, the survival falls from 73% to 19%.

First: O=C(CSc1nnc(CNC(=O)c2ccccc2F)n1-c1ccccc1)Nc1ccccc1F
Second: O=C(O)c1ccccc1NC(=O)N1c2ccccc2Sc2ccccc21
The survival of the first is higher: 66% for the first, 28% for the second.

First: Cc1ccc(C)c(NC(=O)CCc2nc(-c3ccc(C(C)(C)C)cc3)no2)c1
Second: Cc1c(-c2cccc(NC(=O)C(C)(C)C)c2)nc2ncccn12
The survival of the first is higher: 109% for the first, 71% for the second.

Going from COc1ccc2cc3cc(C(=O)NCc4ccc(C)cc4)oc3nc2c1 to CCc1nn(CC(=O)NCc2cccc(OC)c2)c(=O)c2cc3cc(F)ccc3n12, the survival falls from 89% to 69%.

Going from Cc1ccc(-n2cnc3ccccc3c2=O)cc1C to Cc1ccc(-n2ncc3c(NCc4ccccc4)ncnc32)cc1C, the survival falls from 89% to 67%.

First: CCN1C(=O)C(C2SC(=S)N(CC)C2=O)SC1=S (stereo unspecified)
Second: CCN(CC)C(=O)N1c2ccccc2Sc2ccccc21
The survival of the first is lower: 98% for the first, 108% for the second.

First: CCc1ccccc1N(C)C(=O)c1cnc(N2CCOCC2)c2ccccc12
Second: CCOC(=O)N1c2ccccc2Sc2ccccc21
The survival of the first is lower: 65% for the first, 95% for the second.

First: CCOc1ccccc1NC(=O)N1c2ccccc2Sc2ccccc21
Second: COc1cc(NC(=O)N2c3ccccc3Sc3ccccc32)cc(OC)c1
The survival of the first is lower: 61% for the first, 65% for the second.

Compared with CCCSc1ncc(Cl)c(C(=O)N(Cc2ccccc2)c2ccc(OC)cc2)n1, Cc1ccc(-n2ncc3c(NCCc4ccccc4)ncnc32)cc1Cl is lower in survival: 80% for the first, 65% for the second.

Cc1c(-c2cccc(NC(=O)Nc3ccccc3)c2)nc2ncccn12 was tested, and the survival was 64%.

For CCN(C(=O)CSc1nc(-c2ccccc2)no1)c1cccc(C)c1, the survival was -2% (active).
With CCCCN(C)C(=O)CSc1nc2ccccc2nc1Cc1ccc(C)cc1 the survival was 0% (active).
With CCN(C(=O)CSc1nc2ccccc2nc1Cc1cccc(OC)c1)c1cccc(C)c1 the survival was -2% (active).
For CCN(C(=O)CCc1nc(-c2ccc(C)cc2)no1)c1cccc(C(F)(F)F)c1, the survival was 0% (active).
With CCN(C(=O)c1cc2cc3ccc(OC)cc3nc2o1)c1cccc(C)c1 the survival was 0% (active).
CCN(C(=O)CCc1nc(-c2ccc(C)cc2)no1)c1cccc(Cl)c1 was tested, and the survival was -1% (active).
CCN(C(=O)CCc1nc(-c2ccc(C)cc2)no1)c1cc(C)ccc1C was tested, and the survival was 0% (active).
For CC(C)c1ccc(NC(=O)N2c3ccccc3Sc3ccccc32)cc1, the survival was 5% (active).
With CCc1ccc(NC(=O)N2c3ccccc3Sc3ccccc32)cc1 the survival was 1% (active).
In the case of COc1ccccc1NC(=O)N1c2ccccc2Sc2ccccc21, the survival is reported as -1% (active).
For Cc1c(-c2cccc(NC(=O)Nc3ccc(Cl)cc3)c2)nc2ncccn12, the survival was -4% (active).
For Cc1ccc(-n2ncc3c(NCc4ccccc4)ncnc32)cc1Cl, the survival was -6% (active).
